In PubChem BioAssay one finds composite z-score data, which are given here for 15 compounds.

For the test, the target named is Fibroblast growth factor 2 (Homo sapiens) (UniProt P09038). As to the kind of experiment: FGF2 binders on small-molecule microarrays, primary screen, biochemical, small-molecule microarray, 635/667 nm fluorescence (AID 1133). The note with it: small-molecule microarray binding, FGF2, fluorescence 635/667; higher = more signal.
Sequence of Fibroblast growth factor 2 (Homo sapiens) (P09038 whole entry, looked up): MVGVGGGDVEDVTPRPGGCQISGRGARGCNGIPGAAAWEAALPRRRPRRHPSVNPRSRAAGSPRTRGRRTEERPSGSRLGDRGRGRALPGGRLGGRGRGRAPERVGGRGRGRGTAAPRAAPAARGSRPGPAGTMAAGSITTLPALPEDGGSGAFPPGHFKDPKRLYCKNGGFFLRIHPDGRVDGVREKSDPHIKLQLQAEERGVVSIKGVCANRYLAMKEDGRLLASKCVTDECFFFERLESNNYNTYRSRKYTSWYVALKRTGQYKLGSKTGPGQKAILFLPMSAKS
The compound `C=CCNC(=O)[C@@H]1[C@H]2C(=O)O[C@H](c3ccccc3)[C@H](c3ccccc3)N2[C@H](c2ccccc2OCCO)[C@@]12C(=O)N(C(=O)OCCOC)c1ccc(C#CC3=CCCCC3)cc12` came in with a composite z-score of 1.43.

The compound `COc1ccc(C(O)C2C=CC3C(=O)N(c4ccccc4)C(=O)C3N2Nc2ccc(C#N)cc2)c2ccccc12` (stereo not given) displayed a composite z-score of -0.012.

Compound `COCCOC(=O)N1C(=O)[C@@]2(c3cc(C#CC4(O)CCCCCC4)ccc31)[C@H](c1ccccc1OCCO)N1[C@H](c3ccccc3)[C@H](c3ccccc3)OC(=O)[C@H]1[C@@H]2C(N)=O` showed a composite z-score of 1.51.

`C[C@]1(C(=O)NC2CC2)c2ccccc2C(=O)N(Cc2ccc(OC(F)(F)F)cc2)[C@H]1c1ccc(CO)cc1` returned a composite z-score of 0.0672.

In turn, `C#CCNC(=O)[C@H](Cc1ccccc1)NC(=O)[C@@H](N=[N+]=[N-])C(C)C` showed a composite z-score of 0.524.

Take `CC(C)(C)OC(=O)CC[C@]1(C(=O)NCCN2CCOCC2)N=C(c2ccc(OCCCO)cc2)O[C@H]1c1ccccc1`: the composite z-score is -0.397.

The compound `[N-]=[N+]=NCc1ccccc1C[C@]1(C(=O)NCC(O)CO)N=C(c2ccc(OCCCO)cc2)O[C@H]1c1ccccc1CN=[N+]=[N-]` (stereo not given in full) had a composite z-score of 0.495.

For `COc1cc2c(cc1OC)CN(C(=O)[C@@H]1[C@H]3C(=O)O[C@H](c4ccccc4)[C@H](c4ccccc4)N3[C@H](c3ccccc3OCCO)[C@@]13C(=O)Nc1ccc(C#CC4(O)CCCCCC4)cc13)CC2`, the composite z-score was 0.513.

Take `C[C@@H](OCc1ccccc1)C1NC(=O)[C@@]23C(=O)N[C@@H](Cc4ccccc4)C2[C@H](C)[C@@]2(C)O[C@H]2C3/C=C/C/C=C\CNC(=O)CNC1=O` (stereo not given in full): the composite z-score was -0.113.

`COCCCNC(=O)[C@]1(CCC(=O)OC(C)(C)C)N=C(c2ccc(OCCCO)cc2)O[C@@H]1c1ccccc1`: the composite z-score was -0.0959.

On to `CN(C)C(=O)[C@@]1(Cc2ccccc2N=[N+]=[N-])COC(c2ccc(OCCCO)cc2)=N1`, for which the composite z-score came out at 1.76.

In the case of `CCCc1cccc(=O)o1`, the composite z-score was found to be 0.223.

In the case of `CC(C)C[C@@H]1NC(=O)[C@H]2C[C@@H](C(=O)NCCCCCC[N+](C)(C)C)[C@@H](c3cccc(OCCO)c3)N2C1=O`, the composite z-score came to 1.01.

In the case of `[N-]=[N+]=Nc1ccccc1C[C@]1(C(=O)NCc2ccccc2)N=C(c2ccc(OCCCO)cc2)O[C@H]1c1ccccc1`, the composite z-score was found to be 0.0124.

Regarding `C[C@@H]1ON(c2ccc(C(=O)OC(C)(C)C)cc2)[C@H](c2ccc(Br)cc2)[C@H]1C(=O)N1C(=O)OC[C@H]1Cc1ccccc1`, the composite z-score was 0.734.
